Molecules are shown by their SMILES. This is part of a sample that, as a whole, favours compounds with a hit. Of some 83,000 tested, about 20% had one in any assay.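 Assay: single dose, 48 h. Readout: percent growth (0 = no net growth; negative = cell death). Active: <10.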 Calls of active or inactive are those of the source.

Experimental findings from PubChem BioAssay (NCI) are described below.

The test system of this assay is HCT-116 colon. The assay is described as follows: NCI-60 one-dose screen, 48 h (100 = growth as untreated, 0 = no growth, -100 = all killed). Conditions: 10 µM unless noted. The method, then: Growth inhibition of the HCT-116 human tumor cell line is measured as a screen for anti-cancer activity. Cells are grown in 96 well plates and exposed to the test compound for 48 hours. Compounds are tested at a single concentration, which is 10^-5 M for most compounds. The reported endpoint is percent growth (GI% or GIPRCNT), where numbers from 0 - 100% represent growth inhibition, and numbers from -100% - 0 represent cell death. For example, a value of 40 represents 60% growth inhibition. A value of 0 means no net growth occurred over the course of the experiment. A value of -40 indicates 40% of cells at the beginning of the experiment died by the end of the experiment. A value of -100 means all cells are dead at the end of the experiment.
NCI-60 Human Tumor Cell Lines Screen was performed using the standard one-dose NCI protocol, which is described in more detail at https://dtp.cancer.gov/discovery_development/nci-60/default.htm.
Compounds with GIPRCNT values below 10 were considered active. Activity score was based on GIPRCNT using the following formula: […]
Score is 0 for GIPRCNT values of 100 or above, 50 for GIPRCNT values of 0, and 100 for GIPRCNT values of -100.
On to `COc1ccc(N2CCN(C(=O)CSc3ccc(-c4nc5cc(C)c(C)cc5[nH]4)cn3)CC2)cc1`, for which the growth was 74.3% (inactive).

As for `O=C1/C(=C/c2ccccc2[N+](=O)[O-])Oc2ccc(O)cc21`, the growth was -20.5% (active).

In the case of `CCCCCCCCCC[C@@H](C)[C@@H]1CC(=O)N[C@H]([C@@H](C)O)C(=O)N[C@@H](C)C(=O)N[C@H](C)C(=O)N[C@@H](CCC(N)=O)C(=O)N[C@H](Cc2ccc(O)cc2)C(=O)N[C@@H](C(C)CC)C(=O)O1` (stereo not given in full), the growth was 64.6% (inactive).

`CCOC(=O)Nc1cccc(-n2cnc3cc(-c4ccc(O)cc4)ccc32)c1`: the growth was 10.3% (inactive).

Turning to `COc1ccc(-c2cc(-c3cccc4ccccc34)n3c(n2)nc2ccccc23)cc1`, the growth is 37.9% (inactive).

For `COc1ccccc1N1CCN(C2=NN=C(c3cccc(Cl)c3)c3ccccc3C2)CC1`, the growth is 7.98% (active).

Turning to `CCCC(=O)NC(c1cccnc1)c1ccc2c(C)ccnc2c1O` (stereo not given), the growth is 16.7% (inactive).

In the case of `COc1cc(O)c2c(c1)[C@H]1O[C@@H]1C[C@H](O)[C@H](O)C(=O)/C=C\C[C@H](C)OC2=O`, the growth is 27.7% (inactive).

Take `O=C1c2c(O)cc(O)cc2O[C@@H](c2ccc(O)cc2)[C@@H]1c1c(O)cc(O)c2c(=O)cc(-c3ccc(O)c(O)c3)oc12`: the growth is 100% (inactive).

As to `N/C(=N\c1nc2c(Cl)cccc2s1)C(Cl)(Cl)Cl`, the growth was 69.7% (inactive).

As for `COc1cc(-c2nc(SCc3ccc(C)cc3)[nH]c(=O)c2C#N)ccc1OCc1ccccc1`, the growth is 112% (inactive).

For the compound `COc1ccc(C2CC(c3ccc(Nc4nc(NCCO)nc(Nc5ccc(Cl)cc5)n4)cc3)=Nc3c(N)nc(N)nc3N2)cc1` (stereo not given), the growth is -80.3% (active).

Turning to `CC(=O)Nc1ccc(C)c(Nc2cc(-c3ccc(-n4cccn4)cc3)[nH]n2)c1`, the growth is 19.3% (inactive).

With `O=C1[C@H]2Cc3c([nH]c4ccccc34)[C@@H](c3ccc(Cl)cc3)N2C(=O)CN1C1CCN(Cc2c(Cl)cccc2Cl)CC1`, the growth is 87.9% (inactive).

Regarding `Clc1ccc(-c2nc3ccc(/C(=N\N=C\c4ccccc4)c4ccccc4)cc3[nH]2)cc1`, the growth was 84.5% (inactive).

For the compound `O=C1c2c(c3c4cc(Br)ccc4[nH]c3c3ccc4ccccc4c23)C(=O)N1CCN1CCNCC1`, the growth was 11.2% (inactive).

Turning to `COC(=O)[C@@]1(C)CC[C@]2(C)CC[C@]3(C)C(=CC(=O)[C@@H]4[C@@]5(C)Cc6c(n(CC#CCN7CCN(C)CC7)c7ccccc67)C(C)(C)[C@@H]5CC[C@]43C)[C@@H]2C1`, the growth is -28.7% (active).

Turning to `COC(=O)Nc1ccc(-c2nc(-c3cccc(O)c3)c(-c3ccnc(Br)c3)[nH]2)cc1`, the growth is 49.7% (inactive).

As for `COc1ccc(/C=C/C(=O)c2nnn(-c3ccc(C(=O)O)cc3)c2C)cc1OC`, the growth is 91.6% (inactive).

Take `COc1ccc(C(=O)n2cc(C=O)c3ccccc32)cc1`: the growth is 91.3% (inactive).

On to `O=C1CC2(CCOCC2)Oc2ncccc21`, for which the growth is 29% (inactive).

For the compound `CNC(=O)c1cc(N2CCc3cc(NC(=O)Nc4ccc(Cl)c(Cl)c4)ccc32)ccn1`, the growth was 92.7% (inactive).

As for `CCOC(=O)CC(=O)CSC1=NC2C(NN1)N(C)C(=O)N2C` (stereo not given), the growth is 9.01% (active).

For `O=C1[C@@H]2Cc3c([nH]c4ccccc34)[C@H](c3c(Cl)cccc3Cl)N2C(=O)CN1C1CCN(Cc2c(F)cccc2F)CC1`, the growth was 15.7% (inactive).

For the compound `COc1cc(/C=N/Nc2ccnc3cc(Cl)ccc23)cc(OC)c1O`, the growth was -68.7% (active).

As to `COc1ccc(-c2ccnc3c(C#N)c(Nc4ccccc4)nn23)cc1OC`, the growth is 87.5% (inactive).

Regarding `O=C1[C@@H]2Cc3c([nH]c4ccccc34)[C@H](c3c(Cl)cccc3Cl)N2C(=O)CN1C1CCN(Cc2ccccc2)CC1`, the growth was -32.8% (active).

With `CC1OC(O[C@@H]2C(O)C(CO)OC(O[C@H]3COC(O[C@H]4CC[C@]5(C)[C@H]6CC[C@]78OC[C@@]9(CC[C@](C)(C=O)C[C@H]97)[C@H](O)C[C@@]8(C)[C@]6(C)CC[C@H]5C4(C)C)[C@@H](OC4OC(CO)[C@@H](O)[C@@H](O)[C@@H]4O)[C@@H]3O)[C@H]2OC2OC[C@@H](O)[C@@H](O)[C@@H]2O)[C@@H](O)[C@@H](O)[C@H]1O` (stereo not given in full), the growth is -65.9% (active).

For the compound `Nc1nc(N)c2c(n1)NC(c1ccccc1)CC(c1ccc(Nc3nc(NCCO)nc(Nc4ccc(Cl)cc4)n3)cc1)=N2` (stereo not given), the growth was -92.7% (active).

Regarding `COc1ccc(S(=O)(=O)NCCCNc2nccc(-n3cnc4ccccc43)n2)cc1`, the growth was 89.9% (inactive).

Regarding `C#C[C@]1(O)CC[C@H]2[C@@H]3CC=C4c5sc(C6CCOCC6)nc5CC[C@]4(C)[C@H]3CC[C@@]21C`, the growth was 64.4% (inactive).

As to `CCNC(=NCCCN(C)C)N/C(N)=N/c1nc2ccccc2s1`, the growth is 76.4% (inactive).

As for `CS(=O)c1nccc(-c2c(-c3ccc(F)c(OCc4ccc(F)cc4)c3)nc3sccn23)n1` (stereo not given), the growth was 19.7% (inactive).

`C#Cc1ccc(NC(=O)c2ccc(/C=C/C(=O)c3nccn3C)cc2)c(F)c1`: the growth was 18% (inactive).

As to `CCNC(=O)Oc1ccc(/C(=C(/C)c2ccccc2)c2ccc(OCCN3CCCC3)cc2)cc1`, the growth is 38.3% (inactive).

For `CC[C@@](C)(NC(=O)C(C)(C)NC(=O)[C@@H](NC(=O)[C@@H]1CCCN1C(=O)C(C)(C)NC(=O)[C@H](CC(C)C)NC(=O)CNC(=O)C(C)(C)NC(=O)[C@@H](NC(=O)C(C)(C)NC(=O)[C@H](CCC(N)=O)NC(=O)[C@H](C)NC(=O)C(C)(C)NC(=O)[C@H](C)NC(=O)C(C)(C)NC(=O)[C@@H]1CCCN1C(=O)C(C)(C)NC(C)=O)C(C)C)C(C)C)C(=O)N[C@@H](CCC(N)=O)C(=O)N[C@@H](CCC(N)=O)C(=O)N[C@H](CO)Cc1ccccc1`, the growth is 27.8% [4.25 µM] (inactive).

As for `O=C(Cn1cc(CN2C(=O)c3ccc([N+](=O)[O-])cc3C2=O)nn1)Nc1ccc(F)cc1Cl`, the growth is 102% (inactive).

Regarding `COc1ccc(N2C(=O)c3cc(OC)c(OC)cc3NC2SCc2ccccc2)cc1` (stereo not given), the growth was 100% (inactive).

With `CC[C@H](C)[C@H]1NC(=O)[C@@H]([C@H](O)C(C)C)NC(=O)[C@@H](C)N(C)C(=O)[C@H](C)N(C)C(=O)[C@H](CC(C)C)NC(=O)[C@H](CC(C)C)N(C)C(=O)[C@H](C)N(C)C1=O`, the growth is 1.42% (active).

On to `Cc1cc(Cl)cc(NS(=O)(=O)c2ccc(-c3cnc(C4CC4)o3)cc2)c1`, for which the growth is 18.4% (inactive).
